The whole screen tested about 68,000 compounds, of which about 2,700 (4%) showed an effect of 50% or more. The list comes from a sample in which strong results are over-represented; it also holds similar structures and randomly drawn compounds.

The subject of the assay is Plasmodium berghei. The assay can be described thus: Screen against P. berghei liver stage (PbLuc), transformed with Luciferase, at 2uM. The class given is functional, HepG2. Conditions: tested at 2 uM.
In the case of `COc1ccc2nnc(CCC(=O)Nc3nc4c(s3)CCCCC4)n2n1`, the INHIBITION is 48.59%.

With `CCc1nc(C2CCCN2Cc2nc3ccccc3o2)no1` (stereo not given), the INHIBITION is recorded as -32.11%.

Consider `O=C(CCCN1CCOC1=O)Nc1cnn(-c2ccccc2Cl)c1`, for which the INHIBITION turned out to be -16.28%.

As to `CCCC(=O)N1CCC2(CC1)COC2`, the INHIBITION is given as 54.01%.

Take `CCc1nc(N2CCCC(O)(CO)CC2)ncc1C` (stereo not given): the INHIBITION worked out at 32.1%.

On to `CCN(CC)S(=O)(=O)N1CCCC(c2ncc3c(n2)CCN(C)C3)C1` (stereo not given), for which the INHIBITION was 3.38%.

Consider `Nc1nnc(C2CC(=O)N(c3ccccc3)C2)s1` (stereo not given), for which the INHIBITION came out at 74.36%.

For `CC(C)(C)C(=O)N1CCN(Cn2nccc2-c2cccnc2)CC1`, the INHIBITION amounted to 53%.

Turning to `CCOCCN1C[C@H](C(=O)Nc2cccnc2)[C@@H]2CCO[C@@H]2C1`, the INHIBITION is 8.18%.

For the molecule `Cn1cccc1C(=O)N1CCC2(CCN2c2ncccn2)C1` (stereo not given), the INHIBITION was 27.42%.

In the case of `CSC(C)C(=O)NCc1ccnc(N2CCN(C)CC2)c1` (stereo not given), the INHIBITION worked out at 22.29%.

With `CCCC(C)Sc1nnnn1C1CCOCC1` (stereo not given), the INHIBITION was 61.27%.

For `CNc1cc(C)nc(N2Cc3cnn(Cc4ccc(F)cc4)c3C2)n1`, the INHIBITION is reported as 52.03%.

For `CN1CCC(c2nnc3ccc(C(=O)N4CCCCC4)cn23)C1` (stereo not given), the INHIBITION came to 23.43%.

As to `N#Cc1ccc(C(=O)N2CC[C@H]3[C@H]2CCN3CC2CC2)cc1`, the INHIBITION is 5.14%.

With `COc1ccc2c(ccn2CCCN)c1`, the INHIBITION came out at -19.92%.

With `COC[C@H](C)Nc1cc(C)c2ccc(SC)cc2n1`, the INHIBITION was 45.56%.

Consider `CCC(C(=O)NC1CCCCC1)n1cccc(OC)c1=O` (stereo not given), for which the INHIBITION is reported as -6.88%.

In the case of `CCn1ncc2c1NC(=O)C(C#N)C21CCCC1` (stereo not given), the INHIBITION is recorded as -12.09%.

As for `Cc1ccc(N2CC3(COCCN(Cc4ccccn4)C3)OCC2=O)s1` (stereo not given), the INHIBITION was found to be 40%.

`O=C(CCCc1nc(-c2ccccc2)no1)N1CCN(CCO)CC1`: the INHIBITION is 41.76%.

`C1CC(N2C[C@@H]3COC[C@]3(COCC3CCOCC3)C2)C1`: the INHIBITION came out at 22.96%.

For `Fc1ccc(CCC2CCCN(Cc3c[nH]cn3)C2)c(F)c1` (stereo not given), the INHIBITION is -20.35%.

On to `Cn1nc(C(=O)N2CCOCC2)cc1C(=O)Nc1ccc(Cl)cc1Cl`, for which the INHIBITION is 61.02%.

With `CC(NC(=O)CSCC(N)=O)c1ccc(Oc2ccccc2)cc1` (stereo not given), the INHIBITION was 29.97%.

Take `O=S(=O)(c1ccc2c(c1)OCCO2)N1CCC(OCc2ccccn2)C1` (stereo not given): the INHIBITION is on record as -26.14%.

For `Cc1ccccc1C(=O)N1CCC2(CCC(C(=O)NCC3CC3)O2)CC1` (stereo not given), the INHIBITION stood at -28.91%.

In the case of `CCc1nccn1C1CCCN(C(=O)Cc2ccc(OC)c(F)c2)C1` (stereo not given), the INHIBITION is 29.71%.

For the molecule `CN1CCN(C(=O)N2CCCC2)Cc2cccnc21`, the INHIBITION is recorded as 52.3%.

For `CCc1ncc(CN2C[C@@H]3CC[C@H]2CN(C(=O)C2CCC2)C3)cn1`, the INHIBITION is 12.3%.

In the case of `Cc1cccc(-c2nc(CN3CCc4c(ncn4C)C3)no2)c1`, the INHIBITION is on record as 14.82%.

Turning to `Cc1nn(C)c2ncnc(N3CCCC(OCc4cccnc4)C3)c12` (stereo not given), the INHIBITION is 70.81%.

On to `COCc1cnc2n1CCN(C(=O)C1=CCCCC1)C2C` (stereo not given), for which the INHIBITION is recorded as 11.55%.

For `O=C(C1CNCCO1)N1CCCC(c2ccccc2)(c2ccccc2)C1` (stereo not given), the INHIBITION is reported as 42.2%.

As for `Cn1cc(CN2CCOC(c3cccc(-c4cncnc4)n3)C2)cn1` (stereo not given), the INHIBITION worked out at 0.12%.

With `O=C(NCc1nnc2ccccn12)N1CCOC(c2cccs2)C1` (stereo not given), the INHIBITION was determined as 50.46%.

As for `c1ccc(-c2cc(CNCCCC3CCOC3)c3nnnn3c2)cc1` (stereo not given), the INHIBITION was determined as 22.81%.

On to `CCc1nc(-c2noc3ccc(C(=O)NCCN(C)C)cc23)co1`, for which the INHIBITION is -18.52%.

Take `CCc1nc(C2CCCN2C(=O)CCc2nc(C3CC3)no2)no1` (stereo not given): the INHIBITION was -25.46%.

Take `CCc1nc(C2CCCN2C(=O)CCc2nc(C(C)(C)C)no2)no1` (stereo not given): the INHIBITION is reported as 44.43%.

Turning to `Cn1ncnc1CNc1ccc2c(c1)N(C(=O)OC(C)(C)C)CCC2`, the INHIBITION came out at 33.49%.

For `COC(=O)C(C)Sc1nnnn1C1CCOCC1` (stereo not given), the INHIBITION was determined as -53.55%.

Consider `Cc1cnc(CN2CCN(c3ccc4nncn4n3)C(C)C2)cn1` (stereo not given), for which the INHIBITION turned out to be 6.12%.

Regarding `COc1ccc(CCN2CCCC(CN(C)Cc3[nH]cnc3C)C2)cc1` (stereo not given), the INHIBITION stood at 52.31%.

For the molecule `O=C(CSc1ccc(F)cc1F)NS(=O)(=O)c1ccc2c(c1)OCCO2`, the INHIBITION was 27.47%.

As to `O=C(Cc1cnc(-c2c(Cl)cccc2Cl)s1)N1CCC2(CC1)OCCO2`, the INHIBITION is on record as -6.29%.

Take `O=C(CCN1CCCC1=O)Nc1cnn(-c2ccccc2Cl)c1`: the INHIBITION is reported as 25.35%.

Turning to `Cc1ccc(CN2C[C@@H]3CCN(Cc4cccnc4)C(=O)[C@H]3C2)s1`, the INHIBITION is recorded as 41.38%.

Turning to `CC(C)N(CCO)C(=O)C1CCC(=O)N(CCc2ccc(Cl)cc2)C1` (stereo not given), the INHIBITION was 17.2%.

Turning to `CCC(C)NC(=O)c1ccc(-c2ccco2)[nH]c1=O` (stereo not given), the INHIBITION is recorded as 31.51%.

Consider `c1ccc2oc(CCCN3CCCC3c3noc(C4CC4)n3)nc2c1` (stereo not given), for which the INHIBITION amounted to 18.86%.

Consider `COc1ccccc1CN(Cc1cccnc1)Cc1c[nH]c(C)n1`, for which the INHIBITION worked out at 55.29%.

In the case of `c1cc(CN2CCc3ncc(CN4CCCCC4)n3CC2)cs1`, the INHIBITION worked out at 33.47%.

As to `O=C(NCc1cccnc1)[C@@H]1CC[C@@H]2[C@@H](CCN2c2ncc(F)cn2)O1`, the INHIBITION came to 12.7%.

In the case of `CO[C@H]1CCN(Cc2cnn(C)c2)[C@@H]2CN(Cc3cccnc3)C[C@H]12`, the INHIBITION is listed as 39.06%.

(Values after ChEMBL document CHEMBL4513216, “Probing the Open Global Health Chemical Diversity Library for Multistage-Active Starting Points for Next-Generation Antimalarials” (ACS Infect Dis, 2020).)
